# HPGD block: blocks human HPGD enzyme activity | AID 894 | purified HPGD, NADH fluorescence kinetic, PGE2 substrate | Potency, µM, inactives show at the top dose activity change, negative = inhibition, hits mostly inhibitors | P15428 | 4.3% of 150,000 active; active means well fitted inhibition curve with a large enough effect, not every such curve was filed as active; inconclusive means small, poorly fitted or top-dose-only effect, or another doubt; inactive means no such curve, though single readings can be large or run the other way; further: on the % scale 0 is the no-effect control and ±100 the full control effect
# Target sequence (P15428 whole entry, looked up): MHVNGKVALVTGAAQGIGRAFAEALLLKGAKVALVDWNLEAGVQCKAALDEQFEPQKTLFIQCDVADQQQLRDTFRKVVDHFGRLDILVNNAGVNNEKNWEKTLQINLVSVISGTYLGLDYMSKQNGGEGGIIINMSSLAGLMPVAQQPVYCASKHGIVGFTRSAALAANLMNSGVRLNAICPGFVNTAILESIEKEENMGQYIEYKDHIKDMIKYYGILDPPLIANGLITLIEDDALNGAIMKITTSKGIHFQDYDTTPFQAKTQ
#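 NADH formation kinetics: reaction with 30 uM PGE2 and 1 mM NAD+ (final), 20 nM enzyme, Tris-HCl pH 8 with Tween 20, after 15 min compound preincubation at room temperature. Fluorescence change, last versus first of five reads.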
# ALDH1A1 inh: inhibitors of human aldehyde dehydrogenase 1A1; P00352; Purified ALDH1A1, NADH fluorescence, propionaldehyde substrate; Potency, µM (series often up to 75.3 µM), for the others: top-dose activity, negative = inhibition, actives largely listed as inhibitors; 7.3% of 220,000 active; active means well fitted inhibition curve with a large enough effect, not every such curve was filed as active; inconclusive means small, poorly fitted or top-dose-only effect, or another doubt; inactive means no such curve, though single readings can be large or run the other way;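 further: plate controls were no enzyme wells and a reference inhibitor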
# Target sequence (P00352 whole entry, looked up): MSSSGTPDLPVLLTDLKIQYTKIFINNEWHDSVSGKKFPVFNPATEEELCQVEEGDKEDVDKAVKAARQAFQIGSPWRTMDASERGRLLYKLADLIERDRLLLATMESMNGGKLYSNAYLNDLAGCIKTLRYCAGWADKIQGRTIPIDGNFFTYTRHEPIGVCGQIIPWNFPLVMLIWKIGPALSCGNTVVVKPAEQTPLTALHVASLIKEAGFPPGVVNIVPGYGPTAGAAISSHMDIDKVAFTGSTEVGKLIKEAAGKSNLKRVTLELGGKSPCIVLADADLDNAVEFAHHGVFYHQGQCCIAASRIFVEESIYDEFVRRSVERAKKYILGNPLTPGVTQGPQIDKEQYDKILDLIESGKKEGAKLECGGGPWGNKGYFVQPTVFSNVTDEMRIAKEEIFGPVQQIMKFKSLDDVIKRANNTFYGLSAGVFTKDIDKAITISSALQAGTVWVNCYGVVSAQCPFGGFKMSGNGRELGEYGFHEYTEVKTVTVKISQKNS
# HTT cytoprotect: cytoprotection in Huntington HTT-Q103 PC12 cell model | PC12 HTT-Q103 induced, cytoprotection, ATP luminescence, 40 h | Potency, µM (top dose mostly 56.4 µM), for inactives: cytoprotection (ATP increase), most hits filed as activators | 0.14% of 230,000 active; further: % of control where 0% means no effect; nearly all actives have a fitted effect of over 45% in size
#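 Huntington model: PC12 line, ecdysone-inducible HTTQ103 exon1–GFP, tebufenozide 100 nM. Test articles in a dose series. Endpoint luminescence from cellular ATP.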
# HTT aggregate: mutant huntingtin aggregation inhibition | Potency, µM (top dose mostly 46.1 µM), for the others: at the highest dose activity change, negative = inhibition, hits mostly inhibitors | 1.1% of 220,000 active | PC12 HttQ103-GFP aggregates, Acumen cytometry, 40 h; further: on the % scale 0 is the no-effect control and ±100 the full control effect; nearly all actives have a fitted effect of over 60% in size
#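 Read-out: GFP aggregate count by laser scanning cytometer (488 nm excitation, 500-530 nm emission, 1–25 µm objects >6 SD above background). Cells: PC12, inducible HTTex1-Q103-GFP, 100 nM tebufenozide; compounds titrated.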
# KinaseGlo FLuc: blocks Kinase-Glo luciferase, a counter-screen artifact; Kinase-Glo luciferase, ATP luminescence, 8 min; Potency, µM (doses to about 38.3 µM), without a hit: at the top dose activity change, negative = inhibition, most hits filed as inhibitors; 0.28% of 200,000 active; AID 1379; further: on the % scale 0 is the no-effect control and ±100 the full control effect; nearly all actives have a fitted effect of over 60% in size
#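 Recombinant Kinase-Glo luciferase, 10 uM ATP (linear range), luciferin; imidazole pH 7.2 / KCl / MgCl2 / Tween / BSA buffer; 8 min RT; luminescence.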
# LMNA splice mod: changes lamin A minigene splicing in HeLa cells | AID 1487 | 0.01% of 200,000 active | Potency, µM (highest dose often 46.1 µM), inactives show top-dose ratio change, negative = inhibition, usual class: inhibitors | HeLa LMNA splicing GFP/RFP minigene ratio, 48 h; active means well fitted inhibition curve with a large enough effect in the signal ratio, with a control signal flat, not every such curve was filed as active; inconclusive means small, poorly fitted or top-dose-only effect, or effect the other way, or a change in a side signal; the % refers to the signal ratio; further: on the % scale 0 is the no-effect control and ±100 the full control effect
#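 Read-out is the ratio of GFP to DsRed2 object intensity, acquired by 488 nm laser-scanning cytometry on HeLa lamin A-EGFP minigene reporter cells. Compound incubation 48 hrs at 37 °C in Opti-MEM with 2% FBS; DMSO 0.5% final.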
# Starred values were filed as active, the others as inactive; ? = inconclusive; · = no result shown; ! = not confirmed by another sample; [ ] = another dose, or the depositor's remark. Sampled rows, rich in hits. Any-hit rate of the full collection: about 9%. Unless noted, the call rests on the fitted dose curve; in most records, active means well fitted curve in the direction sought with a large enough effect; inconclusive means small, poorly fitted or top-dose-only effect, or another doubt; inactive means no such curve, though single readings can be large; an effect the other way counts as inactive or inconclusive. Potency means the concentration at half of the fitted maximal effect.
SMILES,HPGD block,ALDH1A1 inh,HTT cytoprotect,HTT aggregate,KinaseGlo FLuc,LMNA splice mod
Cc1ccc(C)c(NC(=O)CSc2ccc(-c3ccco3)nn2)c1,-21.1%,3.16µM*,2.3%[10 µM],5.6%,2.1%,-2.4%
O=C1C(=C(c2ccccc2)c2ccccc2)Nc2ccccc21,-3.6%,0.708µM*,-18.1%,-2.7%,11.1%,?
O=C(CCSCc1ccccc1Cl)NCCc1ccccc1,·,·,·,·,·,-7.6%[46 µM]
COCCn1c(C)cc(C(=O)COc2ccc(C)nc2[N+](=O)[O-])c1C,·,10µM*,-14.8%,32.7%,-1.2%,·
COc1ccccc1/C=C/C=N/n1c(-c2ccccn2)n[nH]c1=S,·,·,-11.6%[10 µM],-10.9%[9.22 µM],·,·
OCCCCNCc1ccc(OCc2ccccc2)cc1,·,5.1%,-1.6%[10 µM],9.1%,·,?
Cc1nonc1OC(C)CNc1ccc([N+](=O)[O-])cc1 (stereo not given),28.2µM*,?,-1.7%,?,-4.9%,27.0%
CCOc1ccc(C2C(C#N)=C(N)Oc3cc(C)oc(=O)c32)cc1 (stereo not given),·,8.91µM*,·,·,-5.2%,0.5%[46 µM]
COc1cc(/C=C2/C(=N)N3OC(C)=CC3=NC2=O)ccc1OC(=O)c1ccco1,·,5.62µM*,-56.9%,0.7%,-0.7%,-7.0%[46 µM]
O=C(Nc1ccc(OC(F)F)c(Cl)c1)c1cccc(OC(F)F)c1,-23.8%,0.7%,-90.2%,3.98µM*,-3.5%,13.4%
O=c1[nH][nH]c2cc(=O)n(-c3ccc(Cl)cc3)nc12,·,-5.6%,-11.0%,14.9%,-11.6%,8.3%[46 µM]
C[C@@H]1CNCCN1S(=O)(=O)c1cccc2cnccc12,1.5%,-2.8%,12.6µM*!,·,-5.7%,·
O=C(Cn1c(=S)[nH]c2ccccc21)c1ccccc1,-7.7%,-10.4%,4.2%[10 µM],-12.6%,2.5%,?
Cc1nnc(SC(C)C(=O)N2CCc3ccccc32)s1 (stereo not given),-4.8%,6.0%,-16.8%,-3.9%,-1.6%,2.5%
COc1ccc(CCN2C(=O)CC(C(N)=O)SC2=Nc2ccccc2)cc1OC (stereo not given),-9.0%,14.1µM*,2.1%[10 µM],15.1%,-0.3%,11.1%
CN1/C(=C\C=C2/C(=O)Oc3ccccc3C2=O)C(C)(C)c2ccccc21,-12.0%,-0.6%,·,7.94µM*,1.2%,?
Cc1nc2scc(-c3cccs3)c2c(=O)[nH]1,22.4µM*,11.2µM*,-15.4%,20.7%,-4.9%,-1.9%
CCOc1ccccc1NC(=O)C(OC(=O)C1CC1)c1ccccc1 (stereo not given),·,·,2.4%[10 µM],-5.8%[9.22 µM],·,·
O=C(Nc1ccccc1)Nc1ccc(C(=O)N2CCOCC2)cc1,15.8µM*,3.1%,18.3%,-6.6%,3.16µM*,-7.0%
COCCCNC(=S)Nc1ccc(C)cc1,·,·,4.7%[10 µM],-3.3%[9.22 µM],·,·
O=C(c1csc2ccccc12)N1CCCCCC1,0.0126µM*,-0.3%,-30.2%,?,-0.2%,?
O=C(Nc1ccc(Br)cc1)N1CCCC(O)C1 (stereo not given),·,5.7%,-21.6%,-6.4%,-4.8%,·
CCOC(=O)C1CCCN(CC(=O)NC2=Nc3ccccc3N=C(C)C2c2ccccc2)C1 (stereo not given),-5.8%,4.47µM*,4.7%[10 µM],1.4%,-1.8%,16.0%
Cc1cc(C(=O)NNC(=S)NCC(C)C)no1,-14.3%,2.5%,4.2%,20.5%,0.2%,8.7%
C=C(C)CNC(=S)NNC(=O)CCn1c2cc(Cl)ccc2c2ccc(Cl)cc21,-2.6%,9.3%,8.4%[10 µM],3.1%,-1.1%,-5.3%
SMILES,HPGD block,ALDH1A1 inh,HTT cytoprotect,HTT aggregate,KinaseGlo FLuc,LMNA splice mod
CCCCNC(=O)CNC(=S)N(Cc1ccc(C)cc1)Cc1ccco1,·,31.6µM*,-36.6%,17.3%,5.5%,·
Clc1ccc(/C=C/c2nc3ccccc3[nH]2)cc1,?,?,-88.7%,-8.4%,12.6µM*,?
CCNC(=O)NC(=O)C(C)Oc1ccc(C(=O)OC)cc1 (stereo not given),-4.6%,4.7%,6.7%,2.7%,-1.9%,6.4%
Cc1cc(C)nc(SCc2ccc(C(=O)N/N=C/c3ccco3)cc2)n1,·,-7.9%,-34.3%,5.3%,-2.4%,·
CC1CC(O)CC(C)(C)C1 (stereo not given),·,·,13.1%,18.0%,·,·
O=C(O)c1c(-c2ccccc2)c(-c2ccccc2)nc2ccccc12,·,-3.1%,-5.7%,16.7%,0.7%,?
Cc1ccc(-n2nc(C)c3c(C)c(CCC(=O)NCc4ccccc4)c(C)nc32)cc1,?,?,-9.5%,0.7%,-0.4%,-0.1%
COC(=O)C1(Cc2ccccc2)C=C2C(=C(c3ccccc3)C(=O)C2C)CN1 (stereo not given),10µM*,25.1µM*,-80.9%,·,-1.6%,·
CC(C)(C)C(=O)COC(=O)c1ccc(N)c([N+](=O)[O-])c1,·,-14.4%,-6.8%,-10.8%,4.1%,·
CC(=O)c1cc(F)c(N2CCCCCC2)cc1C,-21.9%,7.9%,15.1%[10 µM],-10.0%,-3.9%,-1.5%
O=c1cc(N2CCCCC2)c(-c2ccccc2)nn1Cc1cccc(Cl)c1,-18.8%,22.4µM*,-95.0%,?,-3.3%,?
CCN(c1ccccc1)S(=O)(=O)c1cnc[nH]1,-5.0%,7.0%,0.3%,-11.7%,-2.1%,-2.8%
Nc1nc2ccccc2n1/N=C/c1ccc2c(c1)OCO2,·,·,4.6%[10 µM],-12.6%[9.22 µM],·,·
CC(C)(C)C1CCC(=NNC(=O)c2cc3c(s2)CCCC3)CC1 (stereo not given),-15.8%,3.98µM*,24.8%[10 µM],-8.1%,0.5%,-16.9%
Cc1cc(C)n(-c2c(F)c(F)c(CN3CCCCC3)c(F)c2F)n1,-14.2%,4.2%,-9.2%[10 µM],-4.5%,4.5%,4.9%
c1ccc(-c2nc3cc4ccccc4cc3[nH]2)nc1,-15.4%,-0.2%,-86.7%[10 µM],-0.1%,11.2µM*,?
COc1cccc(-c2csc(N3CCN(Cc4ccccc4)CC3)n2)c1,25.1µM*,10µM*,12.9%[10 µM],4.4%,-1.3%,?
CCCCCCCCN1C(=O)C(O)=C(C(C)=O)C1c1ccccn1 (stereo not given),-7.1%,-2.7%,3.1%[10 µM],18.1%,0.3%,-7.6%
CCN(CC)CCNC(=O)C1CCN(S(=O)(=O)N2CCCCC2)CC1,4.3%,5.0%,-6.1%[10 µM],-16.7%,1.7%,-1.7%
Cc1ccc(/C=c2\sc3nc(-c4ccccc4Br)nn3c2=O)o1,20µM*,12.6µM*,-53.4%[0.074 µM],18.6%,0.3%,-3.6%
